Measured values reported in PubChem BioAssay AID1508600 (Functional Genomics Laboratory (NCATS/FGL), 2020).
About 3,700 (7%) of roughly 53,000 sequences were called active.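 How the source made its calls: active means gene knockdowns whose robust z-score for IL-1 alpha signal is at least 2 or at most -2, so actives lie on both sides; inactive means the rest.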 The sample as a whole holds a higher share of actives than the screen did.

Assay: Components of the Cytosolic LPS Sensing Pathway: Gene Identification via Genome-wide siRNA Screen;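 further: robust z of the log signal after scaling to non-targeting control siRNA wells of the plate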
Settings: RAW264.7 macrophages, IL-1a HTRF, actives lie on both sides, screened at 100 nM (by protocol), cells primed 5 h with Pam3CSK4 first
Outline: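 RAW264.7; siRNA 100 nM final, RNAiMAX, 48h 37 degrees C; Pam3CSK4 5 h; LipidA + TransIT-TKO 24 h; IL-1a HTRF; CellTiter-Glo viability; robust z vs negative-control median.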

| Sequence | z-score |
| --- | --- |
| GGGUCAGAACACGUACGAGTT against Gnaz | 1.06 (inactive) |
| GAAUGAACUGCUGAAAAAGTT against Klra16 | 0.462 (inactive) |
| GGUGUCCACGGUGGUUUGATT against Pfn1 | -0.268 (inactive) |
| GGACCUGUUUGAGCAGAGGTT against Eps8l2 | 0.539 (inactive) |
| GGAAGACAAUCGCUGCGUGTT against Tet3 | 0.927 (inactive) |
| GGCGGUGGAGGUGAUAUAUTT against Dennd6a | -2.01 (active) |
| GGCACCCAUUCCUAAAAUGTT against Hmgn5 | -0.929 (inactive) |
| CCUCCAGAUAAGAAUGUGCTT against Fnip1 | -1.34 (inactive) |
| GGACAUCUCCUUGAUCUUGTT against Slc1a5 | -0.95 (inactive) |
| GGCUGUAAGGGAACAGCUATT against Irf2bp1 | -0.615 (inactive) |
| GCCAUGUGCACUGAAUAUATT against Gfral | -1.87 (inactive) |
| GAAAUGAGUCCUUGAAAAGTT against Olfr127 | -0.0661 (inactive) |
| GGAAAUCUACAUCAUGGCUTT against Ift140 | -2 (active) |
| GCUCAGUCUCUUGGGUGGUTT against Cel | 2.27 (active) |
| GGGAAUGGAAACGGCCAUGTT against Nmt1 | 2.02 (active) |
| GUUACUUUGAUGUUGUCUATT against Pdgfrl | 0.817 (inactive) |
| GGUGGGUCAAUGAUCCAGGTT against Fabp9 | -2.11 (active) |
| GGGCUCUUUAGUACUAGAATT against Spn | -0.612 (inactive) |
| CAAACCUUGUUGCCAUGACTT against Olfr406 | 0.0688 (inactive) |
| GGACGGAGCUGUAAUUGCATT against Arhgef12 | 2.16 (active) |
| GGGAGCCAUUUUUACAGACTT against Ffar4 | 0.405 (inactive) |
| GGACCAAGUGGAGAAAGAATT against Nkx6-1 | -0.622 (inactive) |
| GGAUAGUUUUGUGUUUGAUTT against Gab2 | 0.932 (inactive) |
| GCAAGAUCCAGAACACUCATT against Adora1 | -0.781 (inactive) |
| CCAUGUCAGUUACAAUGCGTT against Gja6 | 1.54 (inactive) |
| GGAAUUUUACCUUUUGGAUTT against Tm9sf3 | 0.408 (inactive) |
| CCGCGUCUUGCUAUGGAAGTT against Baiap2l2 | 0.79 (inactive) |

| Sequence | z-score |
| --- | --- |
| GGGCGAUGAAGAAGAGAAATT against Smad1 | -0.443 (inactive) |
| CGUGCUACAGAUGCGUCAUTT against Exoc8 | 0.783 (inactive) |
| GGCCUUGUAUAAAACACAUTT against Pah | 0.293 (inactive) |
| GGAUCCGUUUUGGUGGAAUTT against Enpp4 | 0.255 (inactive) |
| CGGAGUUGAGCCAGAAAAATT against Fbxo31 | -0.777 (inactive) |
| CGUAAAUUCACCAAGGAGCTT against Slc19a1 | -0.805 (inactive) |
| CCACCCUCUUCAUAACAGUTT against Med27 | -0.82 (inactive) |
| GGGCUUGAUUGUGAAAGAATT against Tlr12 | -1.82 (inactive) |
| GGAAAAAACCACGAUUGAGTT against Pecam1 | -0.434 (inactive) |
| GGAUGUGAUGACUCAUUUUTT against Zbtb8os | 0.976 (inactive) |
| CCAAAGAUGUUAUUGGACCTT against Olfr1152 | -1.1 (inactive) |
| GGACCAUGGAUAUUUAAAGTT against Mafk | -0.297 (inactive) |
| GGCAUUAACCUGAGAUGAUTT against Sprr2i | -1.42 (inactive) |
| GGUUCAGCUGGUCCUAUCUTT against Olfr1099 | -2.07 (active) |
| GCUAAGUCGGAUGAUAGAATT against Ttc16 | -0.742 (inactive) |
| GGACAAAGAAUCCAAAAUATT against Etv6 | 2.25 (active) |
| GCGAUAUGCAGAGAAGCGGTT against Prpf8 | -1.63 (inactive) |
| GCAUUUCGAAGUGCCCUUGTT against Gpr146 | 1.22 (inactive) |
| GGUGGUGGGUCCAAUUUUUTT against Jpt1 | 0.411 (inactive) |
| CGUCCAAGCAUAUAUGAAATT against Slfn8 | 1.36 (inactive) |
| CCUAGUCUAGCUGACUUGCTT against Eppin | 1.41 (inactive) |
| GGCAUGCUGGAAUCAAACATT against Dppa2 | 0.699 (inactive) |
| GCCGUCAUCAUGGAAGGUUTT against Bace1 | 0.0589 (inactive) |
| GCAAAUAUUGGCCACUCUCTT against Prpf19 | -0.523 (inactive) |
| CCUACCUAUUUAUCAAAGATT against Sgms1 | 0.977 (inactive) |
| GCCUAUGCAGCUCUCUCUGTT against Acat3 | 0.772 (inactive) |
| GGGCAUAGUGACCAGGUUATT against Fgf14 | 2.67 (active) |
